IMPase cell inh = qHTS Assay for Identifying the Cell-Membrane Permeable IMPase Inhibitors. Inositol monophosphatase 1 (Rattus norvegicus), P97697. CHO-M1 cells, IP1 accumulation, HTRF TR-FRET ratio. inhibition (IP1 accumulation), % at 46.1 µM. 120,000 tested, under 10 active. AID 901, 2007; active = well fitted curve in the direction sought with a large enough effect in the signal ratio, not every such curve was filed as active; inconclusive = small, poorly fitted or top-dose-only effect, or a change in a side signal; inactive = no such curve, though single readings can be large or run the other way; the % refers to the signal ratio;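 also: cells stimulated with carbachol in lithium chloride buffer; plate controls were DMSO basal wells for no effect and reference inhibitor wells for full effect; higher means more IMPase inhibition seen as more IP1 and lower FRET ratio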
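In this qHTS, compounds (final up to 46 uM) act on CHO-M1 cells that are then activated through the M1 receptor with carbachol, in pH 7.4 buffer containing 50 mM LiCl, for 30 min. IP1 accumulation is quantified by the IP-One immunoassay.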
HttQ103 aggreg = qHTS Multiplex Assay to Identify Dual Action Probes in a Cell Model of Huntington: Aggregate Formation (GFP); Potency, µM (highest dose often 46.1 µM), for inactives: at the top dose activity change, negative = inhibition, actives largely listed as inhibitors; PC12 HttQ103-GFP aggregates, Acumen cytometry, 40 h; AID 1688, 2009; 1.1% of 220,000 active; also: potency is read from the fitted curve at half-maximal effect; % is scaled to controls: 0 for no effect and ±100 for the full control effect; nearly all actives have a fitted effect of over 60% in size
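Huntingtin Q103 exon 1–GFP aggregates in induced PC12 cells (100 nM tebufenozide) were quantified by cytometry from lysates, with compounds dosed in titration.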
IMPase Li cell = qHTS Assay for Identifying the Cell-Membrane Permeable IMPase Inhibitors: Potentiation with Lithium; 0.35% of 210,000 active; Potency, µM (highest dose often 59.4 µM), without a hit: top-dose activity, negative = IMPase inhibition, most hits filed as inhibitors; CHO-M1 cells, IP1 TR-FRET (IP-One), carbachol + lithium;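 also: IP1 builds up when IMPase is blocked and the TR-FRET signal falls; potency is read from the fitted curve at half-maximal effect; plate controls were basal vehicle for no effect and high inhibitor control for full effect; nearly all actives have a fitted effect of over 50% in size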
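Lithium-sensitised IP1 accumulation assay; M1-expressing CHO cells treated 30 min at 37C with compound. Competitive antibody detection by time-resolved FRET followed a 10 min room-temperature lysis step.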
HTT ATP protect = qHTS Multiplex Assay to Identify Dual Action Probes in a Cell Model of Huntington: Cytoprotection (ATP); AID 1471, 2008; PC12 HTT-Q103 induced, cytoprotection, ATP luminescence, 40 h; 0.14% of 230,000 active; Potency, µM (top dose mostly 56.4 µM), for the others: cytoprotection (ATP increase), usual class: activators; also: potency is read from the fitted curve at half-maximal effect; % of control where 0% means no effect; nearly all actives have a fitted effect of over 45% in size
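Cells were plated at 1500 per well in phenol red-free DMEM with 5% equine and 5% calf serum. Tebufenozide (100 nM final) and compounds were added, then ATPlite reagent, and luminescence was read.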
ALDH1A1 inh = qHTS Assay for Inhibitors of Aldehyde Dehydrogenase 1 (ALDH1A1); Aldehyde dehydrogenase 1A1 (Homo sapiens), P00352; 7.3% of 220,000 active; Potency, µM (series often up to 75.3 µM), without a hit: top-dose activity, negative = inhibition, actives largely listed as inhibitors; Purified ALDH1A1, NADH fluorescence, propionaldehyde substrate; active = well fitted inhibition curve with a large enough effect, not every such curve was filed as active; inconclusive = small, poorly fitted or top-dose-only effect, or another doubt; inactive = no such curve, though single readings can be large or run the other way;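 also: potency is read from the fitted curve at half-maximal effect; plate controls were no enzyme wells and a reference inhibitor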
Target sequence (P00352 whole entry, looked up): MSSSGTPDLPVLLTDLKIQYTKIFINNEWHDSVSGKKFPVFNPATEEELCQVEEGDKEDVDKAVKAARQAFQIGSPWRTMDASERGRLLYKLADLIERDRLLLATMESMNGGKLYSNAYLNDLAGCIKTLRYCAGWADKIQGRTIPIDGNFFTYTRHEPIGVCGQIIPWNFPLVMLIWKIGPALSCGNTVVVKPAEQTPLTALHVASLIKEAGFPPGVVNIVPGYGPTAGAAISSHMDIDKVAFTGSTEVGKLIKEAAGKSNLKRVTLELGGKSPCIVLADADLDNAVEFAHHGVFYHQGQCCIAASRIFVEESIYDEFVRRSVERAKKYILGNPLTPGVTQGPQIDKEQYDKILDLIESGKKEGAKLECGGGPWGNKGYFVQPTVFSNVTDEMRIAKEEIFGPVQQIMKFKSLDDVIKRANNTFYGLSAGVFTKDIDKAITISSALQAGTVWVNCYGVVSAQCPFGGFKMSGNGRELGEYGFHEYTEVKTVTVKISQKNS
HPGD block = qHTS Assay for Inhibitors of HPGD (15-Hydroxyprostaglandin Dehydrogenase). Potency, µM, inactives show at the highest dose activity change, negative = inhibition, hits mostly inhibitors. purified HPGD, NADH fluorescence kinetic, PGE2 substrate. 4.3% of 150,000 active. 15-hydroxyprostaglandin dehydrogenase [NAD(+)] (Homo sapiens), P15428; active = well fitted inhibition curve with a large enough effect, not every such curve was filed as active; inconclusive = small, poorly fitted or top-dose-only effect, or another doubt; inactive = no such curve, though single readings can be large or run the other way; also: potency is read from the fitted curve at half-maximal effect; % is scaled to controls: 0 for no effect and ±100 for the full control effect
Target sequence (P15428 whole entry, looked up): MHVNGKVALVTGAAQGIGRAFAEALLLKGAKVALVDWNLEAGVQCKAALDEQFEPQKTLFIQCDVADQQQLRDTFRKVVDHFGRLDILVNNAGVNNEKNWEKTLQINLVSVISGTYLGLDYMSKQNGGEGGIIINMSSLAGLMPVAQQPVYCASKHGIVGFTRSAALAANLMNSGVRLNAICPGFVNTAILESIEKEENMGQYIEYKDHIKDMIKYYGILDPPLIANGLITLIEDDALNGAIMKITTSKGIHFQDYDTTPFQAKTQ
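NADH formation kinetics: reaction with 30 uM PGE2 and 1 mM NAD+ (final), 20 nM enzyme, Tris-HCl pH 8 with Tween 20, after 15 min compound preincubation at room temperature. Fluorescence change, last versus first of five reads.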
* = called active by the depositor; [ ] = remark or other dose. An excerpt weighted towards active compounds, which were near 9.4% of everything screened. Unless noted, calls follow the shape of the dose curve; as a rule, active = well fitted curve in the direction sought with a large enough effect; inconclusive = small, poorly fitted or top-dose-only effect, or another doubt; inactive = no such curve, though single readings can be large; an effect the other way counts as inactive or inconclusive.

Results for COc1ccc(C(=O)Nc2ccc(C3(C#N)CCCC3)cc2)cc1 ?
HttQ103 aggreg: 5%; IMPase Li cell: 22%; HTT ATP protect: -23%; ALDH1A1 inh: 1.3µM*

What do the screens show for `COc1ccc(Cl)cc1NC(=O)CNc1ccccc1CN(C)C1CCCCC1`?
HttQ103 aggreg: -15%; IMPase Li cell: 22%; HTT ATP protect: -17%[10 µM]; ALDH1A1 inh: 8.9µM*

Results for COC(=O)C1=C(C)N(Cc2ccccc2)C2=C3C(=O)N(C)C(=O)C3[C@@](O)(C(=O)OC)C(=O)N2C1c1ccccc1 (stereo partly drawn) ?
HTT ATP protect: inconclusive; ALDH1A1 inh: 11%[13.5 µM]

How did Cc1ccccc1NC(=O)c1csc2c1CCCC2 do in these assays?
IMPase cell inh: -5; HttQ103 aggreg: -10%; IMPase Li cell: 34%; HTT ATP protect: -37%[10 µM]; ALDH1A1 inh: inconclusive; HPGD block: 16µM*

How did O=Cc1cc2ccccc2nc1SCc1ccc(Cl)cc1 do in these assays?
IMPase cell inh: 2; HttQ103 aggreg: inconclusive; IMPase Li cell: 3%[38.3 µM]; HTT ATP protect: -90%; ALDH1A1 inh: -9%; HPGD block: -24%

What do the screens show for `COc1ccc(OC)c(Nc2cc(C)nc3nc(C)nn23)c1`?
IMPase cell inh: -6; HttQ103 aggreg: -6%; IMPase Li cell: 19%[38.3 µM]; HTT ATP protect: 23%[10 µM]; ALDH1A1 inh: 1%; HPGD block: 2µM*

How did O=C(CSc1ccc(Cl)cc1)c1ccco1 do in these assays?
IMPase cell inh: -1; HttQ103 aggreg: inconclusive; IMPase Li cell: 17%[38.3 µM]; HTT ATP protect: 29%; ALDH1A1 inh: 13µM*; HPGD block: 25µM*

What do the screens show for `CCOc1ccc(C(=O)Nc2ccccc2N2CCOCC2)cc1`?
IMPase cell inh: -21; HttQ103 aggreg: -4%; IMPase Li cell: 0%[38.3 µM]; HTT ATP protect: -27%; ALDH1A1 inh: -8%; HPGD block: -5%

How did Cc1cc(NCCO)nc(-n2nc(C)cc2C)n1 do in these assays?
IMPase cell inh: 0; HttQ103 aggreg: -2%; HTT ATP protect: -8%; ALDH1A1 inh: inconclusive

What do the screens show for `COc1ccc(-c2nc3cnc(Oc4ccccc4)nc3n(C3CC3)c2=O)cc1`?
IMPase Li cell: inconclusive; HTT ATP protect: -39%; ALDH1A1 inh: inconclusive; HPGD block: inconclusive

What do the screens show for `CC(C)(C)NC(=O)[C@@H]1C[C@H]2CCCC[C@@H]2CN1C[C@H](O)[C@H](Cc1ccccc1)NC(=O)[C@@H](CC(N)=O)NC(=O)c1ccc2ccccc2n1`?
IMPase cell inh: -2[20.6 µM]; IMPase Li cell: -3%; HTT ATP protect: -43%[17.1 µM]; ALDH1A1 inh: 1%[20.9 µM]; HPGD block: -6%

Results for COCCn1c(SCC(=O)N(C)C2CCS(=O)(=O)C2)nc2ccccc2c1=O (stereo not drawn) ?
HttQ103 aggreg: 15%[9.22 µM]; IMPase Li cell: 2%; HTT ATP protect: -24%[1.9 µM]; ALDH1A1 inh: 9%

How did COC(=O)COc1ccc2c(-c3cccc([N+](=O)[O-])c3)cc(=O)oc2c1 do in these assays?
IMPase cell inh: 6; HttQ103 aggreg: -8%; IMPase Li cell: 5%[38.3 µM]; HTT ATP protect: -4%; ALDH1A1 inh: inconclusive; HPGD block: -17%

How did Cc1ccc(C(=O)N2CCC(C)CC2)cc1C do in these assays?
IMPase cell inh: 8[0.0738 µM]; HttQ103 aggreg: -24%; IMPase Li cell: 1%; HTT ATP protect: -4%[10 µM]; ALDH1A1 inh: 11µM*; HPGD block: 0.79µM*

Results for CC(=O)C1=C(O)C(=O)N(CCC(=O)O)C1c1cccc(F)c1 (stereo not drawn) ?
IMPase cell inh: -12; HttQ103 aggreg: inconclusive; IMPase Li cell: 11%[38.3 µM]; HTT ATP protect: 14%[10 µM]; ALDH1A1 inh: -9%; HPGD block: 25µM*

How did O=C(O)[C@H]1[C@H](C(=O)O)[C@H](C(=O)O)C[C@@H]1C(=O)O do in these assays?
IMPase Li cell: 11%; HTT ATP protect: 5%[10 µM]; ALDH1A1 inh: 1%[13.5 µM]; HPGD block: -10%

Results for CN(C)CC(O)COc1cc2ccccc2cc1C(=O)N1CCCCC1 (stereo not drawn) ?
IMPase cell inh: 6; HttQ103 aggreg: -5%; IMPase Li cell: -7%[38.3 µM]; HTT ATP protect: -10%; ALDH1A1 inh: -1%; HPGD block: 28µM*

How did CN(C)c1ncnc2ccc(-c3ccoc3)cc12 do in these assays?
IMPase Li cell: 6%; HTT ATP protect: -9%; ALDH1A1 inh: 28µM*

How did COc1ccccc1NC(=O)c1ccc(NC(=O)CSc2nnnn2C)cc1 do in these assays?
IMPase cell inh: -1; HttQ103 aggreg: 15%; IMPase Li cell: 29%[38.3 µM]; HTT ATP protect: -12%[10 µM]; ALDH1A1 inh: 0.79µM*; HPGD block: -26%

Results for CCC1CSC(Nc2ccc(C(=O)/C=C/c3ccc(Br)cc3)cc2)=N1 (stereo not drawn) ?
HttQ103 aggreg: 20%; IMPase Li cell: -2%; ALDH1A1 inh: 2%; HPGD block: inconclusive

What do the screens show for `CCOC(=O)c1c(NC(=O)Nc2ccc(F)cc2)sc2c1CCN(C)C2`?
HttQ103 aggreg: -7%[9.22 µM]; HTT ATP protect: 6%[10 µM]; ALDH1A1 inh: -6%

What do the screens show for `O=C(CN1CCN(c2ccc(Cl)cc2)CC1)c1ccc2c(c1)OCO2`?
IMPase cell inh: 5; HttQ103 aggreg: 9%; IMPase Li cell: 1%[38.3 µM]; HTT ATP protect: -17%; ALDH1A1 inh: 8.9µM*; HPGD block: -7%

What do the screens show for `O=C(CCc1ccccc1)n1nc(-c2ccccc2)nc1NCc1ccco1`?
IMPase cell inh: -11; HttQ103 aggreg: 25µM*; IMPase Li cell: 11%; HTT ATP protect: 6%[10 µM]; ALDH1A1 inh: 2%; HPGD block: -19%

How did NC[C@@H]1O[C@H](O[C@@H]2[C@H](O[C@@H]3O[C@H](CO)[C@@H](O)[C@@H]3O)[C@@H](O)[C@@H](N)C[C@H]2N)[C@@H](N)[C@H](O)[C@@H]1O do in these assays?
IMPase cell inh: 3[20.6 µM]; HttQ103 aggreg: -7%[20.6 µM]; IMPase Li cell: -2%; HTT ATP protect: -7%[40.3 µM]; ALDH1A1 inh: -2%[20.9 µM]; HPGD block: -7%

What do the screens show for `NC(=O)c1ncn([C@@H]2O[C@@H](CO)[C@@H](O)[C@H]2O)c1O`?
IMPase cell inh: 0; HTT ATP protect: -7%[1.9 µM]

How did Cc1ccc(S(=O)(=O)NCCCOC(=O)Nc2ccncc2)cc1 do in these assays?
IMPase cell inh: -10; HttQ103 aggreg: -17%; IMPase Li cell: -7%[38.3 µM]; HTT ATP protect: -11%; ALDH1A1 inh: 16µM*; HPGD block: -6%

What do the screens show for `Cn1c(C(=O)N2CCCC(C(=O)NCCCSC3CCCCC3)C2)cc2sccc21` (stereo not drawn)?
IMPase cell inh: 0; HttQ103 aggreg: -26%; IMPase Li cell: -1%[38.3 µM]; HTT ATP protect: -75%; ALDH1A1 inh: 1.3µM*; HPGD block: -5%

What do the screens show for `Cc1[nH]c2ccccc2c1C(C[N+](=O)[O-])c1ccco1` (stereo not drawn)?
HttQ103 aggreg: -7%; IMPase Li cell: -3%; HTT ATP protect: 17%; ALDH1A1 inh: inconclusive

How did CCOC(=O)c1ccccc1NC(=O)c1cccnc1 do in these assays?
IMPase cell inh: -6; HttQ103 aggreg: -22%; IMPase Li cell: 12%; HTT ATP protect: -8%[10 µM]; ALDH1A1 inh: -8%; HPGD block: -11%

Screening results (PubChem)
